These results are taken from ChEMBL document CHEMBL4513216, “Probing the Open Global Health Chemical Diversity Library for Multistage-Active Starting Points for Next-Generation Antimalarials” (ACS Infect Dis, 2020).

The whole screen tested about 69,000 compounds, of which about 8,600 (12%) showed an effect of 50% or more. What follows is part of a selection rich in strong results, with near analogues and random picks from the rest.

The subject of this assay is Plasmodium berghei. Nature of the assay: Screen against P. berghei liver stage (PbLuc), transformed with Luciferase, at 10uM. In kind it is functional, HepG2. The following applies: tested at 10 uM.
`CN(CC1(CO)CCOCC1)[C@@H]1c2ccccc2C2(CCNCC2)[C@H]1O`: the INHIBITION is given as 21.55%.

As for `COC(=O)C1CN(Cc2ccn(-c3ccc(F)cc3)n2)C[C@@H](C)O1` (stereo partly drawn), the INHIBITION amounted to 16%.

Turning to `COc1cc(C(=O)NCC2CC2)nc2c(C)cc(F)cc12`, the INHIBITION is given as 55.4%.

Turning to `C=c1ncsc1=C1NN=C(C2CCCN2C(=O)CCn2cccn2)O1` (stereo not drawn), the INHIBITION came to 16.575%.

As to `Cc1cc(S(=O)(=O)NCC(C)(C)N)c(F)cc1F`, the INHIBITION was 48.8%.

With `CCN(CC)CCCNC(=O)c1nn(CC)cc1Cl`, the INHIBITION is listed as 35.8%.

On to `COc1cc(N2C[C@H]3CCC[C@@H](CN(C)C)[C@H]3C2)ncn1`, for which the INHIBITION is recorded as 32.2%.

In the case of `COc1ccc(Oc2ncccc2NC(=O)N2CCOC(C)C2)cc1` (stereo not drawn), the INHIBITION is 44.3%.

For the molecule `CN(C)c1ncc(CNC(=O)Nc2ccccc2C(F)(F)F)n1C`, the INHIBITION turned out to be 36.9%.

Consider `CCN(CC)Cc1cc(=O)n2c(n1)CN(C(=O)c1ccc[nH]1)CCC2`, for which the INHIBITION was determined as 58.4%.

As for `CC(O)CCn1ccc2[nH]c(=O)c(C#N)cc2c1=O` (stereo not drawn), the INHIBITION was -1.09%.

For `Cc1ncccc1Oc1nccnc1C1CCN(S(C)(=O)=O)CC1`, the INHIBITION is listed as 32.3%.

In the case of `O=C(CCNc1ncccn1)N1CCC(Nc2cccnn2)CC1`, the INHIBITION is 0.411%.

On to `c1ccc(CCN2CCN(c3ncnc4[nH]ccc34)CC2)cc1`, for which the INHIBITION is given as 33%.

Regarding `Cc1cc(C)n(CCN2CCC(N(C)Cc3noc(C4CC4)n3)C2)n1` (stereo not drawn), the INHIBITION worked out at 68.5%.

Regarding `CNC(=O)[C@@H]1C[C@H]2CN(c3ncccn3)C[C@H]2N1C(C)C`, the INHIBITION was 24.6%.

In the case of `COc1ncccc1CNC(=O)c1cc(Cl)ccn1`, the INHIBITION worked out at -22.8%.

As to `CN(CCc1ccc2c(c1)CCO2)C1CCS(=O)(=O)CC1`, the INHIBITION came to 19%.

As to `Cn1c(CCNC(=O)Nc2cn[nH]c2)nc2ccc(F)cc21`, the INHIBITION was determined as -5.52%.

In the case of `CCOc1ncccc1NC(=O)N1CCCC(CNC(N)=O)C1` (stereo not drawn), the INHIBITION was 22.8%.

Turning to `CSc1ccc(S(=O)(=O)N2CCCCC2CCNC(C)=O)cc1` (stereo not drawn), the INHIBITION is given as 11.8%.

Turning to `CC(C)CN1CCS(=O)(=O)[C@@H]2CCN(S(=O)(=O)N(C)C)CC[C@@H]21`, the INHIBITION is given as 20.1%.

For `CCCc1cc(=O)[nH]c(-n2nc(C3CC3)cc2N)n1`, the INHIBITION is 94%.

Regarding `Cn1ncc2c(NC3CN4CCC3CC4)nc(-c3ccncc3)nc21` (stereo not drawn), the INHIBITION is given as 53.2%.

`CC(=O)N1CCC(Cc2nccnc2-c2c(C)n[nH]c2C)C1` (stereo not drawn): the INHIBITION is reported as -14.1%.

As to `Cc1cc(=O)n2ncnc2n1CC(O)c1ccc(F)cc1F` (stereo not drawn), the INHIBITION was 57.6%.

For `Cc1cc(C)nc(N2CCC(c3cccc(CCC(=O)O)n3)CC2)n1`, the INHIBITION came out at 4.13%.

With `Cc1nc(N2CCCC2)nc2c1CN(C(C)C)CC2`, the INHIBITION amounted to -10.4%.

Turning to `CNC(=O)[C@@H](c1ccccc1OC)N1CCC[C@H]1C(=O)NC1CC1`, the INHIBITION was determined as 35.4%.

Turning to `Cc1ccc(CCNC(=O)N2CCC(Cc3cnn(C)c3)C2)cn1` (stereo not drawn), the INHIBITION is -3.58%.

Take `O=C(N[C@@H]1CCC[C@@H](N2CCOCC2)[C@@H]1O)c1cnn2cccnc12`: the INHIBITION was found to be -32.2%.

Regarding `O=C(CN1CCCC1=O)N1CCC(O)(Cn2ccc3ccncc32)CC1`, the INHIBITION was 7.52%.

As to `COc1ccccc1N1CCN(Cc2nccc(OC)c2OC)CC1=O`, the INHIBITION was found to be 40.7%.

On to `Cc1nc(Nc2nncs2)cc(C2CNC2)n1`, for which the INHIBITION stood at 12.75%.

Consider `O=C(N1CCCC1)N1CCC2(CC1)CN(c1cccnc1)C(=O)CO2`, for which the INHIBITION is reported as 82.9%.

`CNC(=O)C1CN(C(=O)Cc2ccc(OC)cc2)Cc2cn(C)nc21` (stereo not drawn): the INHIBITION came to -6.51%.

On to `COc1ccc(Oc2cccc(C#N)n2)cc1CN1CCCC1`, for which the INHIBITION is on record as 25.4%.

With `COc1ccc(Cl)cc1CCNC(=O)NCc1ncnn1C`, the INHIBITION came out at -23.5%.

In the case of `COc1cccc(CCC2CCCN(C(=O)c3cnccn3)C2)c1` (stereo not drawn), the INHIBITION came to 81.1%.

Regarding `Cc1cc(NC(=O)CN2CCn3c(C)nnc3C2)no1`, the INHIBITION is 45.1%.

`NC(=O)C1CCN(C(=O)c2ccc(OCc3cscn3)cc2)CC1`: the INHIBITION was 56.85%.

On to `Cc1ccc(CN2CCc3c(COCC4CC4)nn(C)c3C2)s1`, for which the INHIBITION worked out at 59.3%.

For the molecule `CCO[C@H]1C[C@@H](O)C12CCN(C1Cc3ccccc3C1)CC2`, the INHIBITION amounted to 50.3%.

As to `Cc1nn(C)c2c(=O)n(C)c(NCC3CCCO3)nc12` (stereo not drawn), the INHIBITION was 49.1%.

For the molecule `NC(=O)c1cnn2c1NCC(CNCCc1cccs1)C2` (stereo not drawn), the INHIBITION was 21.75%.

With `CS(=O)(=O)Nc1ccn(Cc2cccc(Cl)c2)n1`, the INHIBITION was 22.6%.

For `Cc1cc2ccccc2n1CCC(=O)NCCCc1nnc(N)s1`, the INHIBITION was 0.426%.

As to `COCCCN(Cc1ccccn1)S(=O)(=O)N(C)C`, the INHIBITION came to 32.8%.

`COc1ccc(C(=O)N2C[C@@H](CN3CCCC3)[C@@H](CO)C2)c(C)c1`: the INHIBITION was 34.9%.

In the case of `CCNC(=O)CN(CC)C(=O)c1cccc(Nc2cnn(C)c2)c1`, the INHIBITION amounted to 70.3%.

With `O=C(O)c1ccnc2c(Br)cccc12`, the INHIBITION is 9.32%.

Take `Cc1cc(NC(C)c2nnn[nH]2)n2nc(C)c(C)c2n1` (stereo not drawn): the INHIBITION is recorded as 5.91%.

Regarding `CCC(CC)N1CCC(c2[nH]ncc2S(C)(=O)=O)C1` (stereo not drawn), the INHIBITION was found to be -3.94%.
